Active and inactive are the calls of the source. The calls were made as follows: active = hit-call score of the fitted dose curve at least 0.9, where 1 is the maximum; inactive = score below 0.9.
Tests used:
[1] = ATG_E_Box_CIS: Attagene CIS-FACTORIAL HepG2 Assay for human Enhancer Box (E-box) (AID 2282936); conditions: HepG2 E-box cis-reporter transcription, actives raise or lower the signal
Method in brief: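 Cells: HepG2 (human liver), transient MRTU transfection. Exposure 24 h. RNA → oligo(dT) RT → PCR → 6-FAM label → HpaI → CE. Activity fitted both directions relative to DMSO.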

[2] = ATG_M_61_CIS: Attagene CIS-FACTORIAL HepG2 Assay for M61 Transcription Factor (Internal Marker) (AID 2282937); conditions: HepG2 Attagene CIS-FACTORIAL M61 internal marker reporter; actives raise or lower the signal
Method in brief: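 Transfect HepG2 with MRTUs; dose 24 h; isolate RNA; reverse-transcribe with DNase I treatment; PCR-amplify, FAM-label and cut with HpaI for 2 h at 37 C; resolve by CE. Bidirectional fitting against DMSO.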

[3] = ATG_EGR_CIS: Attagene CIS-FACTORIAL HepG2 Assay for human Early Growth Response 1 (EGR1) (AID 2282938); conditions: HepG2 Attagene CIS-FACTORIAL EGR reporter mRNA; actives raise or lower the signal
Method in brief: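 After a 24 h treatment of transiently transfected HepG2 cells, total RNA was reverse-transcribed and reporter sequences PCR-amplified, labelled and run on capillary electrophoresis. Reporters sit under cis-regulatory promoters sensing endogenous factors.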

[4] = ATG_M_19_CIS: Attagene CIS-FACTORIAL HepG2 Assay for M19 Transcription Factor (Internal Marker) (AID 2282939); conditions: HepG2 Attagene CIS-FACTORIAL M19 internal marker reporter; actives raise or lower the signal
Method in brief: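 In this multiplexed cell assay, transiently transfected HepG2 reporter units report endogenous transcription-factor activity; after 24 hours of treatment, labelled reporter cDNA fragments are quantified by capillary electrophoresis and fitted bidirectionally against DMSO.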

[5] = ATG_ERE_CIS: Attagene CIS-FACTORIAL HepG2 Assay for Estrogen Response Element (ERE) (AID 2282940); conditions: HepG2 ERE cis-reporter, Attagene RNA transcript; actives raise or lower the signal
Method in brief: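 Measuring endogenous transcription factor output, the assay doses transfected HepG2 cells for 24 hours and quantifies reporter transcripts by fluorescent RT-PCR and capillary electrophoresis, with DMSO as baseline.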

[6] = ATG_FoxO_CIS: Attagene CIS-FACTORIAL HepG2 Assay for human Forkhead box O (FoxO) (AID 2282943); conditions: HepG2 Attagene cis-reporter, FoxO element, mRNA; actives raise or lower the signal
Method in brief: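 Endogenous transcription factor activity read from multiplexed cis-promoter reporter transcripts in transiently transfected HepG2, 24 h after dosing. Reporter RNA measured via RT-PCR plus capillary electrophoresis of FAM-labeled products; gain or loss relative to DMSO.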

[7] = ATG_GATA_CIS: Attagene CIS-FACTORIAL HepG2 Assay for human GATA Binding Protein (AID 2282944); conditions: HepG2 GATA cis-element reporter, Attagene multiplex mRNA; actives raise or lower the signal
Method in brief: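 Measures endogenous transcription factor-driven reporter mRNA in HepG2 cells transiently carrying cis-regulated constructs. 24 h dosing; RNA via oligo(dT) reverse transcription, PCR, HpaI digestion, capillary electrophoresis; fitted relative to DMSO.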

[8] = ATG_GLI_CIS: Attagene CIS-FACTORIAL HepG2 Assay for human Zinc Finger Protein GLI1 (AID 2282945); conditions: HepG2, Attagene cis-factorial reporter mRNA, GLI element; actives raise or lower the signal
Method in brief: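 Bidirectional curve fits relative to DMSO, using reporter mRNA levels from RT-PCR plus capillary electrophoresis. Cells were HepG2 transiently carrying cis-regulated reporter constructs, harvested 24 h after dosing.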

[9] = molecular target: Bile acid receptor (Homo sapiens) (UniProt Q96RI1); experiment: ATG_IR1_CIS: Attagene CIS-FACTORIAL HepG2 Assay for human Nuclear Receptor Subfamily 1 Group H Member 4 (NR1H4), IR1 submotif (AID 2282946); conditions: IR1 reporter transcription, actives raise or lower the signal
Bile acid receptor (Homo sapiens), sequence (Q96RI1 whole entry, looked up, the tested form may be a part): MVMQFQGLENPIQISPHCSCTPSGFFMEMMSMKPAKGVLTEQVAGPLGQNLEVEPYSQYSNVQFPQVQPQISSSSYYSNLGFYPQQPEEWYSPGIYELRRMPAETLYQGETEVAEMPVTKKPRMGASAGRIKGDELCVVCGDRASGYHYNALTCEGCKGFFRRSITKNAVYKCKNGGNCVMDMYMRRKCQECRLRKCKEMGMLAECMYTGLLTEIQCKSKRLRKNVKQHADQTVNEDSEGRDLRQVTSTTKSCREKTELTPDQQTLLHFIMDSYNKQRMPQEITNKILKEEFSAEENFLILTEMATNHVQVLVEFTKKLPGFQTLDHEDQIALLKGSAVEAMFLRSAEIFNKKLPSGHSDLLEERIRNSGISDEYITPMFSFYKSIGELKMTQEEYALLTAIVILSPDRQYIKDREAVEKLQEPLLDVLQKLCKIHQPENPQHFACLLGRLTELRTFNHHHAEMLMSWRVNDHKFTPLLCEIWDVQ
Method in brief: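 Cells (human HepG2) carry transiently transfected cis-promoter reporter transcription units. Compounds are incubated 24 h, total RNA is reverse-transcribed and amplified, and labelled fragments are resolved by capillary electrophoresis. Curves use DMSO as baseline.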

[10] = ATG_ISRE_CIS: Attagene CIS-FACTORIAL HepG2 Assay for human Interferon Regulatory Factor 1 (IRF1) binding to an Interferon-Stimulated Response Element (ISRE) (AID 2282948); conditions: HepG2 ISRE cis-reporter (Attagene), mRNA transcription readout; actives raise or lower the signal
Method in brief: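 Transfected HepG2 (multiple reporter transcription units, cis elements) dosed 24 h. RNA → oligo(dT) RT → PCR → 6-FAM primer extension → HpaI → CE. DMSO = negative control/baseline.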

[11] = ATG_M_32_CIS: Attagene CIS-FACTORIAL HepG2 Assay for M32 Transcription Factor (Internal Marker) (AID 2282949); conditions: HepG2 Attagene cis-factorial M32 reporter, mRNA; actives raise or lower the signal;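 also: background control marker of the multiplexed CIS panel rather than a real target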
Method in brief: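 Fluorescent capillary electrophoresis peaks of HpaI-digested, FAM-labelled RT-PCR reporter products give the signal. Source: transiently transfected human liver HepG2 cells, 24 h after chemical dosing; bidirectional fitting against DMSO.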

[12] = ATG_M_06_CIS: Attagene CIS-FACTORIAL HepG2 Assay for M06 Transcription Factor (Internal Marker) (AID 2282950); conditions: HepG2 Attagene CIS-FACTORIAL M06 internal marker reporter; actives raise or lower the signal
Method in brief: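 One of many multiplexed endpoints: HepG2 reporter mRNA after 24 h dosing, detected by RT-PCR and capillary electrophoresis fluorescence; gain or loss of signal analysed against DMSO.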

[13] = molecular target: Hypoxia-inducible factor 1-alpha (Homo sapiens) (UniProt Q16665); experiment: ATG_HIF1a_CIS: Attagene CIS-FACTORIAL HepG2 Assay for human Hypoxia Inducible Factor 1 (HIF1A) (AID 2282951); conditions: HepG2 Attagene cis-factorial HIF1a reporter transcription; actives raise or lower the signal
Hypoxia-inducible factor 1-alpha (Homo sapiens), sequence (Q16665 whole entry, looked up): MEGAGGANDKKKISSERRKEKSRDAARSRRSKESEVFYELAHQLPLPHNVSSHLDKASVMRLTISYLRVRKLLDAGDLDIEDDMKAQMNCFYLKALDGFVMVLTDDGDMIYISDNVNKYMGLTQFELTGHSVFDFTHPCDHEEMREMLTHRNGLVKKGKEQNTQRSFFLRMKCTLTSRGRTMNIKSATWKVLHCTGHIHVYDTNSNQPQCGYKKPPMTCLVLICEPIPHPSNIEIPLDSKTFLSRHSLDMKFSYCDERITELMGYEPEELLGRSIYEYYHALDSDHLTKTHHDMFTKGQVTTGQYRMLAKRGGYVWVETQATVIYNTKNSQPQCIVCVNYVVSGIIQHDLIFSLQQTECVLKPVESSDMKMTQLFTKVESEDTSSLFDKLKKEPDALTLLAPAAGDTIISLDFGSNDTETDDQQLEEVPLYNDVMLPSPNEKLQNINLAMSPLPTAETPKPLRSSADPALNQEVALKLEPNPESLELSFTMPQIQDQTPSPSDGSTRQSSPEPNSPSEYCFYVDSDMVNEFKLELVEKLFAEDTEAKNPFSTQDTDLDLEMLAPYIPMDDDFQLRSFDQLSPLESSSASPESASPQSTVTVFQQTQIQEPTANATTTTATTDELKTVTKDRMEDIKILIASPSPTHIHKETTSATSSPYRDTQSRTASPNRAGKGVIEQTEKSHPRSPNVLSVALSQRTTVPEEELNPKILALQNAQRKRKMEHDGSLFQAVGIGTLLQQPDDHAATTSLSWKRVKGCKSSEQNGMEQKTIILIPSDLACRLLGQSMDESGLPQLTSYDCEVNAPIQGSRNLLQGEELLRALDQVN
Method in brief: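 After 24 h chemical exposure of reporter-transfected HepG2 cells, reporter cDNA was PCR-amplified, labelled by 6-FAM primer extension (2 min 95 C, 20 s 68 C, 10 min 72 C), HpaI-cut (2 h, 37 C) and analysed by CE.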

[14] = molecular target: Hepatocyte nuclear factor 6 (Homo sapiens) (UniProt Q9UBC0); experiment: ATG_HNF6_CIS: Attagene CIS-FACTORIAL HepG2 Assay for human Hepatocyte Nuclear Factor 6 (HNF6) (AID 2282952); conditions: HepG2 Attagene cis-factorial HNF6 reporter transcription; actives raise or lower the signal
Hepatocyte nuclear factor 6 (Homo sapiens), sequence (Q9UBC0 whole entry, looked up): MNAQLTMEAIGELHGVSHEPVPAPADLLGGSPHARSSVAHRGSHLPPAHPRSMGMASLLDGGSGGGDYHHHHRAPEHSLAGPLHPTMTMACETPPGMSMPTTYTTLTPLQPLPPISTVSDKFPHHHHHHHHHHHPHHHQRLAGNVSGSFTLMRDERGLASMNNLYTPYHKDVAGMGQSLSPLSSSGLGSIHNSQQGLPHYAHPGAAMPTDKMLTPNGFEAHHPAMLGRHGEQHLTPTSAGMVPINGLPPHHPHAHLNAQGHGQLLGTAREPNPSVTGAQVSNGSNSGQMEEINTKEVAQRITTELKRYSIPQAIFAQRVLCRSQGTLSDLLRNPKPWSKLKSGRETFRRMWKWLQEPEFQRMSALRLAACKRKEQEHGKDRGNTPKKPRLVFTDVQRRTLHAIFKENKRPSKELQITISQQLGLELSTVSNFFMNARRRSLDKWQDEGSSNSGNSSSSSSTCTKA
Method in brief: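 Transiently transfected HepG2 cells expressing cis-regulated reporter transcription units were exposed to chemical for 24 h in a 24-well format. Reporter transcript abundance was determined by fluorescence capillary electrophoresis.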

[15] = molecular target: Heat shock factor protein 1 (Homo sapiens) (UniProt Q00613); experiment: ATG_HSE_CIS: Attagene CIS-FACTORIAL HepG2 Assay for human Heat Shock Transcription Factor 1 (HSE) (AID 2282953); conditions: HepG2 HSE cis-reporter, Attagene RNA transcription; actives raise or lower the signal
Heat shock factor protein 1 (Homo sapiens), sequence (Q00613 whole entry, looked up): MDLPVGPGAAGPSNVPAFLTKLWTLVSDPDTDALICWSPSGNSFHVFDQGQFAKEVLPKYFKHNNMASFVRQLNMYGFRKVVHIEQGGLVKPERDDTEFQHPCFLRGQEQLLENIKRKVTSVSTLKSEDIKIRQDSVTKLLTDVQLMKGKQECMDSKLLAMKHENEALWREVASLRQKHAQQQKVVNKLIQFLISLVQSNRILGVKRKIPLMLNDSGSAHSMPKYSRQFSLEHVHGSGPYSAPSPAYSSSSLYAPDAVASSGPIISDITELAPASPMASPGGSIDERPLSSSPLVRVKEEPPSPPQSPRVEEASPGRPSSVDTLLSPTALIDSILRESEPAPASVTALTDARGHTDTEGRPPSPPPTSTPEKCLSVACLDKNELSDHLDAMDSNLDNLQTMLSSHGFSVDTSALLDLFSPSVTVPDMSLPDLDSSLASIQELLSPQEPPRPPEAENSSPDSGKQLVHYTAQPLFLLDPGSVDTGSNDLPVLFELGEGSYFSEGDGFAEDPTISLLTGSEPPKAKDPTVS
Method in brief: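 Using HepG2 with transfected cis-driven reporter constructs, compound effects on endogenous factor activity are scored as reporter mRNA change at 24 h. Detection: RT-PCR, HpaI digestion, capillary electrophoresis; bidirectional fitting to DMSO.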

[16] = ATG_MRE_CIS: Attagene CIS-FACTORIAL HepG2 Assay for human Metal Responsive Element (MRE) (AID 2282954); conditions: HepG2 MRE cis-reporter transcription, Attagene multiplex; actives raise or lower the signal
Method in brief: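 Transient MRTU transfection of HepG2 (FuGene 6); 24 h dosing; total RNA → oligo(dT) RT, PCR, 6-FAM primer extension, HpaI cut, CE. Bidirectional fit vs DMSO.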

[17] = ATG_PBREM_CIS: Attagene CIS-FACTORIAL HepG2 Assay for human Phenobarbital-responsive Enhancer Module (PBREM) (AID 2282955); conditions: HepG2 PBREM cis-reporter, Attagene multiplexed transcription; actives raise or lower the signal
Method in brief: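 Measures endogenous factor action on a phenobarbital-responsive enhancer module. HepG2 transiently carrying cis reporters, 24 h treatment, mRNA read-out by RT-PCR plus capillary electrophoresis.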

[18] = ATG_GRE_CIS: Attagene CIS-FACTORIAL HepG2 Assay for human Glucocorticoid Response Elements (GRE) (AID 2282947); conditions: HepG2 GRE cis-reporter, Attagene multiplex mRNA; actives raise or lower the signal
Method in brief: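 Transient MRTU transfection of human HepG2 liver cells; cis-regulated reporters report endogenous factors. 24 h dosing → RNA isolation → RT-PCR → 6-FAM primer extension → HpaI cut → CE fragment analysis. Bidirectional fit, DMSO negative control.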

[19] = ATG_Ets_CIS: Attagene CIS-FACTORIAL HepG2 Assay for human Erythroblast Transformation Specific (ETS) (AID 2282941); conditions: HepG2 ETS cis-reporter transcription, actives raise or lower the signal
Method in brief: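 Steps: transfect HepG2 with multiple reporter units; treat compound 24 h; isolate RNA, DNase-treat, reverse-transcribe; PCR-amplify, label with 6-FAM, digest with HpaI; separate by capillary electrophoresis. Activity fitted both directions versus DMSO.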

[20] = molecular target: Hepatocyte nuclear factor 3-beta (Homo sapiens) (UniProt Q9Y261); experiment: ATG_FoxA2_CIS: Attagene CIS-FACTORIAL HepG2 Assay for human Forkhead box A2 (FOXA2) (AID 2282942); conditions: HepG2 cis-reporter transcription factor activity, 24 h; actives raise or lower the signal
Hepatocyte nuclear factor 3-beta (Homo sapiens), sequence (Q9Y261 whole entry, looked up): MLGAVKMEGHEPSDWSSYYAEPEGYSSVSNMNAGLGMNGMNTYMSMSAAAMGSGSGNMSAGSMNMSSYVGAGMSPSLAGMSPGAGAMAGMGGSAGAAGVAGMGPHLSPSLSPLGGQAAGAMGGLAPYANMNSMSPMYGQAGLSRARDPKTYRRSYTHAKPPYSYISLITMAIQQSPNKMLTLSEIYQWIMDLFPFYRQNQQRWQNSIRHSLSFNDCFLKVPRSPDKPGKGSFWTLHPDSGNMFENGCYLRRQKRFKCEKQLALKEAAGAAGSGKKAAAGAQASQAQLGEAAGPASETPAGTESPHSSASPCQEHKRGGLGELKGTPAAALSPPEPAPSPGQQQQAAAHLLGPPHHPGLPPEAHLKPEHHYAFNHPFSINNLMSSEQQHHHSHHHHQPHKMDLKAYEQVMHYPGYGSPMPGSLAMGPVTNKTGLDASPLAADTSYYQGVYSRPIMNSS
Method in brief: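 24 h dosing of HepG2 bearing cis-reporter constructs; mRNA readout by RT-PCR/CE fluorescence; bidirectional fit, DMSO baseline.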

Measured: AC50

Cc1ccc(N/N=c2\c(=O)cc/c(=N/Nc3ccc(S(=O)(=O)O)cc3)c2=O)c(C)c1
inactive: [1] | [2] | [3] | [4] | [6] | [7] | [8] | [9] | [10] | [11] | [12] | [13] | [14] | [15] | [16] | [17]
active: [5] 100 µM

CCCCCCCCC(=O)OCC
inactive: [1] | [2] | [3] | [4] | [5] | [6] | [7] | [8] | [18] | [10] | [11] | [12] | [13] | [14] | [15] | [16]

CCCCCC/C=C\CCCCCCCC(=O)O
inactive: [1] | [2] | [3] | [5] | [19] | [20] | [6] | [7] | [8] | [9] | [18] | [10] | [11] | [12] | [13] | [14] | [15] | [16] | [17]
